In PubChem BioAssay (NCI) one finds growth data, which are given here for 40 molecules.

SMILES strings stand for the structures. This is part of a sample that, as a whole, favours compounds with a hit. Of some 83,000 tested, about 20% had one in any assay.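 In brief: 96-well plates, 48 h treatment, single concentration, percent growth endpoint.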 Unmarked numbers belong to inactive results. Calls of active or inactive are those of the source. Rule for the calls: active = growth percent below 10; inactive = the rest.

One experiment relates to SR leukemia. Description: NCI-60 one-dose screen, 48 h (100 = growth as untreated, 0 = no growth, -100 = all killed). The conditions noted are these: 10 µM unless noted.
With `O=c1oc2ccccc2cc1-c1csc(N=Nc2c(O)[nH]c3ccc(Cl)cc23)n1`, the growth was 102%.

For the molecule `COc1cc2nc(SCc3cc(OC)c(OC)c(OC)c3)n(-c3ccccc3OC)c(=O)c2cc1OC`, the growth is 23.8%.

Take `COc1ccc(-c2nc3sccn3c2/C=C/C(=O)c2cc(OC)c(OC)c(OC)c2)cc1OC`: the growth was 14.6%.

For `COC(=O)c1c2c(c(C)[n+]([O-])c1C)C(=O)C=C(NCc1ccc(F)c(Cl)c1)C2=O`, the growth was -1.19% (active).

As for `O=C(N/N=C/c1ccc(F)cc1)c1[nH]c2ccc(I)cc2c1-c1ccccc1`, the growth is 114%.

`Cc1nc2cc(Nc3nc(Nc4ccc(F)cc4)nc(N4CCCC4)n3)ccc2n1Cc1ccccc1`: the growth was -27.9% (active).

Regarding `COc1cc2oc(-c3ccc(O)cc3)cc(=O)c2c(O)c1I`, the growth was 79.3%.

`COC(=O)c1c2c(c(C)[n+]([O-])c1C)C(=O)C=C(NCc1ccc(Cl)cc1)C2=O`: the growth was 3.91% (active).

For `Cc1nc2cc(Nc3nc(Nc4ccc(F)cc4)nc(N4CCN(C)CC4)n3)ccc2n1Cc1ccccc1`, the growth is -21.6% (active).

Turning to `COc1ccc(OC)c2ncccc12`, the growth is 99%.

In the case of `COc1ccc(S(=O)(=O)ON=C2C=C(C)C(=O)C(C)=C2)cc1`, the growth was 31.8%.

In the case of `O=C(COc1cccc(/C=C2\COc3ccccc3C2=O)c1)c1ccccc1`, the growth is -62.4% (active).

Regarding `Oc1cccc(Nc2nc(-c3ccccn3)cs2)c1`, the growth is 87.8%.

Regarding `O=C1c2c(c3c4cc(Br)ccc4[nH]c3c3ccc4ccccc4c23)C(=O)N1O`, the growth is 33.9%.

Regarding `C=CC[P+](c1ccccc1)(c1ccccc1)c1ccccc1`, the growth was 35.7%.

Turning to `COC(=O)c1c2c(c(C)[n+]([O-])c1C)C(=O)C=C(NCc1cccc(Cl)c1)C2=O`, the growth is 1.95% (active).

With `COc1ccc(-c2[nH]ncc2Nc2cc(OC)c(OC)c(OC)c2)cc1`, the growth was 116%.

With `COc1ccc(-c2nc(Nc3ccc(F)cc3)nc(Nc3ccc4c(c3)nc(C)n4Cc3ccccc3)n2)cc1`, the growth was -20.4% (active).

For `O=C(N/N=C(\CS(=O)(=O)c1ccccc1)c1cc2ccccc2oc1=O)c1ccccc1`, the growth was 101%.

For the molecule `COc1ccc(C(=O)C2=CC(=O)C(=O)C2)cc1OC`, the growth is 94.3%.

On to `COc1ccc(C(=O)COc2cccc(/C=C3\CSc4ccc(C)cc4C3=O)c2)cc1`, for which the growth is -7.75% (active).

Take `Cc1ccc(S(=O)(=O)N2C/C(=C\c3cc(F)cc(F)c3)C(=O)/C(=C/c3cc(F)cc(F)c3)C2)cc1`: the growth was 3.56% (active).

On to `Nc1nc(N)c(N=Nc2c(Br)cc(S(N)(=O)=O)cc2Br)c(N)n1`, for which the growth was 34.5%.

Regarding `Cc1ccc(-c2c3c(N)c4c(nc3nc3c2c(C)nn3-c2ccccc2)CCCC4)cc1`, the growth was -4.06% (active).

In the case of `COc1cc(-c2nc3ccccc3o2)cc(CN2CCN(c3ccccc3)CC2)c1O`, the growth is 45.1%.

Regarding `Cc1cccc2c(=O)c3c(sc12)c(NCCNCCO)nc1ccccc13`, the growth is -44.1% (active).

Turning to `Nc1nc2c(s1)CCc1c-2c(Br)n(Cc2ccccc2)c1Br`, the growth was 20.8%.

For `COC(=O)c1c2c(c(C)[n+]([O-])c1C)C(=O)C=C(NCc1cccc(OC)c1)C2=O`, the growth was -8.2% (active).

In the case of `COc1ccc(-c2csc3c2-n2cccc2C3=O)cc1O`, the growth is -6.8% (active).

For the molecule `COc1ccc(-c2c(-c3cc4c(c(OC)c3OC)OCO4)noc2N)cc1`, the growth was 10.9%.

As to `O=C(N/N=C(\CS(=O)(=O)c1ccccc1)c1cc2cc(Br)ccc2oc1=O)c1ccccc1`, the growth was 122%.

For `Cn1c(=O)c2c(-c3ccccc3F)n(-c3ccc4c(c3)OCO4)cc2n(C)c1=O`, the growth is 68.1%.

For the molecule `CN(C)C(=S)SCN1C(=O)c2ccc([N+](=O)[O-])cc2S1(=O)=O`, the growth is 75.8%.

Turning to `Cc1nn(-c2ccccc2)c2nc3nc4c(c(N)c3c(-c3ccc(Cl)cc3)c12)CCCC4`, the growth is -15.3% (active).

Take `COc1cc(CNCCN2C(=O)c3ccc4c5c(ccc(c35)C2=O)C(=O)N(CCNCc2cc(OC)c(OC)c(OC)c2)C4=O)cc(OC)c1OC`: the growth is 0.859% (active).

Consider `O=C(O)c1ccccc1Oc1cc(-c2ccco2)nc(OCCBr)n1`, for which the growth was 102%.

`COc1cc(-c2ccc3cc(OC)c(OC)c(OC)c3c2)cc(OC)c1OC`: the growth is 4.29% (active).

On to `COc1cccc(-c2ccc3c(c2)C2CCN(Cc4ccccc4)C3C2)c1` (stereo not given), for which the growth was 18.4%.

In the case of `COc1ccc(OC2=CC(=O)c3ccc(C)nc3C2=O)cc1`, the growth was 51.2%.

With `CC(=O)OC[C@]1(C)C=C2C(=O)[C@](C)(O)C3(CC3)C(C)=C2[C@H]1OC(C)=O`, the growth is 62.8%.

The next experiment deals with RPMI-8226 leukemia. The description is as above. Conditions: 10 µM.
In the case of `O=c1oc2ccccc2cc1-c1csc(N=Nc2c(O)[nH]c3ccc(Cl)cc23)n1`, the growth was 105%.

Turning to `COc1cc2nc(SCc3cc(OC)c(OC)c(OC)c3)n(-c3ccccc3OC)c(=O)c2cc1OC`, the growth was 71.2%.

On to `COc1ccc(-c2nc3sccn3c2/C=C/C(=O)c2cc(OC)c(OC)c(OC)c2)cc1OC`, for which the growth is 10.9%.

With `COC(=O)c1c2c(c(C)[n+]([O-])c1C)C(=O)C=C(NCc1ccc(F)c(Cl)c1)C2=O`, the growth was -32.7% (active).

For `O=C(N/N=C/c1ccc(F)cc1)c1[nH]c2ccc(I)cc2c1-c1ccccc1`, the growth is 22%.

`Cc1nc2cc(Nc3nc(Nc4ccc(F)cc4)nc(N4CCCC4)n3)ccc2n1Cc1ccccc1`: the growth is -47.4% (active).

In the case of `COc1cc2oc(-c3ccc(O)cc3)cc(=O)c2c(O)c1I`, the growth is 87.1%.

For `COC(=O)c1c2c(c(C)[n+]([O-])c1C)C(=O)C=C(NCc1ccc(Cl)cc1)C2=O`, the growth is -16.2% (active).

In the case of `Cc1nc2cc(Nc3nc(Nc4ccc(F)cc4)nc(N4CCN(C)CC4)n3)ccc2n1Cc1ccccc1`, the growth was -40.2% (active).

`COc1ccc(OC)c2ncccc12`: the growth is 94.9%.

Regarding `COc1ccc(S(=O)(=O)ON=C2C=C(C)C(=O)C(C)=C2)cc1`, the growth is 35.1%.

Turning to `O=C(COc1cccc(/C=C2\COc3ccccc3C2=O)c1)c1ccccc1`, the growth was -51.1% (active).

With `Oc1cccc(Nc2nc(-c3ccccn3)cs2)c1`, the growth was 81.9%.

With `O=C1c2c(c3c4cc(Br)ccc4[nH]c3c3ccc4ccccc4c23)C(=O)N1O`, the growth is 58.9%.

For the molecule `C=CC[P+](c1ccccc1)(c1ccccc1)c1ccccc1`, the growth was 6.29% (active).

For the molecule `COC(=O)c1c2c(c(C)[n+]([O-])c1C)C(=O)C=C(NCc1cccc(Cl)c1)C2=O`, the growth is -31.9% (active).

Regarding `COc1ccc(-c2[nH]ncc2Nc2cc(OC)c(OC)c(OC)c2)cc1`, the growth was 33.2%.

For `COc1ccc(-c2nc(Nc3ccc(F)cc3)nc(Nc3ccc4c(c3)nc(C)n4Cc3ccccc3)n2)cc1`, the growth is -17.7% (active).

For the molecule `O=C(N/N=C(\CS(=O)(=O)c1ccccc1)c1cc2ccccc2oc1=O)c1ccccc1`, the growth was 112%.

In the case of `COc1ccc(C(=O)C2=CC(=O)C(=O)C2)cc1OC`, the growth is 98.7%.

`COc1ccc(C(=O)COc2cccc(/C=C3\CSc4ccc(C)cc4C3=O)c2)cc1`: the growth was -23.5% (active).

Regarding `Cc1ccc(S(=O)(=O)N2C/C(=C\c3cc(F)cc(F)c3)C(=O)/C(=C/c3cc(F)cc(F)c3)C2)cc1`, the growth was -15.1% (active).

Consider `Nc1nc(N)c(N=Nc2c(Br)cc(S(N)(=O)=O)cc2Br)c(N)n1`, for which the growth is 106%.

Regarding `Cc1ccc(-c2c3c(N)c4c(nc3nc3c2c(C)nn3-c2ccccc2)CCCC4)cc1`, the growth was 94.1%.

Consider `COc1cc(-c2nc3ccccc3o2)cc(CN2CCN(c3ccccc3)CC2)c1O`, for which the growth is 53.2%.

As to `Cc1cccc2c(=O)c3c(sc12)c(NCCNCCO)nc1ccccc13`, the growth is -34.2% (active).

As to `Nc1nc2c(s1)CCc1c-2c(Br)n(Cc2ccccc2)c1Br`, the growth is 51.7%.

On to `COC(=O)c1c2c(c(C)[n+]([O-])c1C)C(=O)C=C(NCc1cccc(OC)c1)C2=O`, for which the growth is -35.5% (active).

As to `COc1ccc(-c2csc3c2-n2cccc2C3=O)cc1O`, the growth was -19.8% (active).

As to `COc1ccc(-c2c(-c3cc4c(c(OC)c3OC)OCO4)noc2N)cc1`, the growth is 17.3%.

Take `O=C(N/N=C(\CS(=O)(=O)c1ccccc1)c1cc2cc(Br)ccc2oc1=O)c1ccccc1`: the growth was 121%.

Regarding `Cn1c(=O)c2c(-c3ccccc3F)n(-c3ccc4c(c3)OCO4)cc2n(C)c1=O`, the growth was 52.9%.

Consider `CN(C)C(=S)SCN1C(=O)c2ccc([N+](=O)[O-])cc2S1(=O)=O`, for which the growth is 116%.

With `Cc1nn(-c2ccccc2)c2nc3nc4c(c(N)c3c(-c3ccc(Cl)cc3)c12)CCCC4`, the growth is 93%.

Regarding `COc1cc(CNCCN2C(=O)c3ccc4c5c(ccc(c35)C2=O)C(=O)N(CCNCc2cc(OC)c(OC)c(OC)c2)C4=O)cc(OC)c1OC`, the growth was -25.5% (active).

`O=C(O)c1ccccc1Oc1cc(-c2ccco2)nc(OCCBr)n1`: the growth was 123%.

`COc1cc(-c2ccc3cc(OC)c(OC)c(OC)c3c2)cc(OC)c1OC`: the growth was 53.1%.

Turning to `COc1cccc(-c2ccc3c(c2)C2CCN(Cc4ccccc4)C3C2)c1` (stereo not given), the growth is 59.4%.

Turning to `COc1ccc(OC2=CC(=O)c3ccc(C)nc3C2=O)cc1`, the growth is 79.7%.

Consider `CC(=O)OC[C@]1(C)C=C2C(=O)[C@](C)(O)C3(CC3)C(C)=C2[C@H]1OC(C)=O`, for which the growth was 84.1%.
